Hit rate of the full screen: of about 190,000 compounds, about 930 (0.49%) were called active. The list shows a part of the results. Measured potencies and affinities stand elsewhere. Unmarked numbers belong to inactive results.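 The calls were made as follows: active = z-score of insulin promoter reporter brightness in nuclei below -3 at 5 µM, with at least 500 cells counted; inconclusive = wells with under 500 cells, flagged as toxic or sparse; inactive = the rest.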
experiment: decrease of insulin promoter-GFP reporter – imaging, high-content screening, mouse beta cells (AID 1628); conditions: MIN6 insulin promoter GFP reporter, at 5 µM, hits give low values

SMILES | z-score
CC(C)CNC(=O)CSc1nnc(-c2cccc(S(=O)(=O)N3CCCCC3)c2)o1 | 4.75
COc1cccc(-n2nc(C#N)c(Cl)cc2=O)c1 | -3.8 (active)
Cc1cc(/C=C2\NC(=S)N(C)C2=O)ccc1N1CCCC1 | 14.3
Cc1ccc(S(=O)(=O)Cn2nnnc2C(CC(C)C)N2CCN(c3ccccc3)CC2)cc1 (stereo unspecified) | -4.77 (active)
O=c1[nH]c2ccc(NS(=O)(=O)c3ccc([N+](=O)[O-])cc3)cc2[nH]1 | 2.55
COc1cc(OC)c2cc(C(=O)N/N=C/c3cccc(OC)c3O)[nH]c2c1 | -3.6 (active)
COc1c2ccoc2nc2c(OC)c(O)ccc12 | -0.14
COc1cc(/C=N/N=C(\N)c2nonc2N)cc(OC)c1OC | 3.59
CCCn1c(=N)n(CCOc2ccc(OC)cc2)c2ccccc21 | -4.79 (active)
COc1cc(C)c(Cl)cc1S(=O)(=O)NCc1ccncc1 | -4.94 (active)
CCCN1CC=C2C(C#N)=C(N)C(C#N)(C#N)C(c3cccc(OC)c3OC)C2C1 (stereo unspecified) | 8.86
Cc1ccc(S(=O)(=O)c2cccc(S(=O)(=O)N3CCCC3)c2)cc1S(=O)(=O)N1CCCC1 | 3.05
CCCCN(C)C1=CC2=CC(=C(C#N)C#N)CCC2CC1 (stereo unspecified) | 16
CC(C)C(c1nnnn1C1CCCC1)N1CCOCC1 (stereo unspecified) | 3.02
Cc1sc(-n2c(C)cc(/C=N/n3cnnc3)c2C)c(C#N)c1C | -4.46 (active)
O=C(C1=NN(c2ccccc2)C2C(=O)N(c3cccc(Cl)c3)C(=O)C12)c1ccccc1 (stereo unspecified) | 3.17
COC(=O)c1ccc(COc2ccc3c(C)c(C)c(=O)oc3c2)o1 | 3.49
COc1cc(/C=C(\C#N)c2nc3ccccc3o2)ccc1O | 4.56
C=CCN1C(=O)c2cccc3c(N4CCCCC4)ccc(c23)C1=O | 5.61
Cc1nn(C)cc1N1C(=O)c2cccc3c(N)ccc(c23)C1=O | 5.94
CN1C(=O)CC(N2CCN(Cc3ccc(Cl)cc3)CC2)C1=O (stereo unspecified) | 3.88
CC(C)Cn1cc(C(=O)NC2CCN(Cc3ccccc3)CC2)c2c3ccccc3n(C)c2c1=O | -3.06 (active)
Cc1nc(NC(=O)COC(=O)CCS(=O)(=O)c2ccccc2Cl)c(Cl)cc1Cl | 4.24
CCC(CC)COC(=O)C(C#N)c1nc2ccccc2nc1N1CCN(CC)CC1 (stereo unspecified) | -3.84 (active)

SMILES | z-score
Cc1ccc(C(=O)COC(=O)CNC(=O)c2ccc(N3C(=O)c4ccccc4C3=O)cc2)cc1C | -3.38 (active)
CCN(CC)c1ccc(/C=C2\SC(=O)N(C(C)C)C2=O)o1 | 17.4
COc1ccc(OC)c(C2=NOC(C(=O)NCC3CCCO3)C2)c1 (stereo unspecified) | 3.67
CCOc1ccc(-c2nnn(CC(=O)c3ccc4c(c3)OCCO4)n2)cc1 | -0.23
CCN(CCCCN1C(=O)c2ccccc2C1=O)c1ccc2c(c1)C(=O)N(C)C2=O | -3.55 (active)
CCCCC(=O)Nc1ccc2c(c1)nc1n2CCSC1 | 3.16
N#C/C(=C/c1ccc(O)c([N+](=O)[O-])c1)C(=O)Nc1ccccc1 | 1.31
C=CCC(c1ccccc1)N(C(C)=O)c1ccco1 (stereo unspecified) | 3.62
CCn1cc(C(=O)O)c(=O)c2cnc(N3CCN(C(=O)Nc4cccc5ccccc45)CC3)nc21 | -5.9 (active)
CCOC(=O)c1sc(NC(=O)c2sccc2C)cc1C | 3.1
O=C(NCc1cccs1)c1ccc(N2CCCCC2)nc1 | 3.41
COC(=O)c1cc(CSc2nc3ccc(C)cc3[nH]2)oc1C | -3.9 (active)
Cc1ccnc(N/C=C(\C#N)c2nc(-c3cccc(Br)c3)cs2)c1 | 7.83
COc1cc([C@@H]2[C@H]3CN(C)CC=C3C(C#N)=C(N)C2(C#N)C#N)cc2c1OCO2 | 5.23
Oc1c(/C=C/C=C/C=Nc2ccccc2)sc(=S)n1Cc1ccccc1 | 3.27
Cc1ccc2[nH]c3c(N4CCCCCC4)ncnc3c2c1 | -3.59 (active)
CC(=O)c1c(N2CCOCC2)[nH]c(-c2ccccc2)nc1=S | 7.72
O=C(C1CCC1)N1CCc2cc(S(=O)(=O)NCc3cccnc3)ccc21 | -3.56 (active)
COc1ccc2cc(C(c3nnnn3C(C)(C)C)N3CCc4ccccc4C3)c(=O)[nH]c2c1 (stereo unspecified) | -5.1 (active)
O=C1/C(=C/c2c[nH]c3ccccc23)CCC/C1=C\c1c[nH]c2ccccc12 | 4.59
O=C(NCc1cn2ccccc2n1)c1ccco1 | 3.67
O=C1c2cccc3c(O)ccc(c23)C(=O)N1Cc1ccco1 | 12.8
COc1ccccc1-c1c(C)c(C)nc(N)c1C#N | -0.95
COC(=O)c1ccc(NC(=O)Nc2ccc(F)cc2)cc1 | -3.46 (active)

SMILES | z-score
CCCCN1C(=O)/C(=C/C=C2\Oc3ccccc3N2CC)SC1=S | 16.7
Oc1c(C=NCc2ccc(F)cc2)[nH]c2ccc(Br)c(Cl)c12 | 4.06
CCn1c(COc2ccc(=O)n(-c3ccccc3)n2)nnc1SCc1ccccc1C | -4.23 (active)
COc1ccc(C(=O)CSC2=C(C#N)C3(CCCCC3)C(C#N)=C(N)N2)cc1 | -3.18 (active)
COc1cccc(NC(=O)N2CCCC2C(=O)NC(C)C)c1 (stereo unspecified) | -5.72 (active)
O=S(=O)(NCc1csc(-c2ccccc2)n1)c1ccc(Cl)s1 | 0.86
O=C(NCc1cccnc1)c1ccc(CN2CCc3ccccc3C2)cc1 | 0.66
O=C(c1cccc([N+](=O)[O-])c1)N1CCCN(C(=O)c2cccc([N+](=O)[O-])c2)CC1 | -7.17 (active)
CCOc1cc2[nH]c(=O)n(CCC(=O)NCCc3ccc(OC)c(OC)c3)c(=O)c2cc1OCC | 1.44
Cn1cc(/C=C2\SC(=S)N(NC(=O)c3cccc(Cl)c3)C2=O)c2ccccc21 | 7.3
CCOc1cc(/C=N/Nc2nc3ccccc3[nH]2)cc(Br)c1OCC(=O)N(C)C | -3.72 (active)
CCn1c(Cn2nnc(-c3ccccc3)n2)nnc1SCC(=O)Nc1ccc(C(C)=O)cc1 | 4.86
FC(F)C(F)(F)C1=CC(c2ccccc2)=NCCN1 | -3.16 (active)
COc1ccccc1NC(=O)C1=C(C)NC(SCC(=O)c2ccc(C)cc2)=C(C#N)C1c1ccco1 (stereo unspecified) | 3.29
CCCCCCN1C=CC(=C/C=C(\C#N)C(=O)OCC)C=C1 | 16.6
NCCc1nnc(SCc2ccccc2F)o1 | 1.04
Cc1cccc(N=Cc2[nH]c3ccc(Br)c(Cl)c3c2O)c1 | 16.6
CC1(C)CCc2c([nH]c3ccccc3c2=O)O1 | 0.3
O=c1[nH]c2ccccc2nc1/C=C/c1ccc(F)cc1 | 5.99
CCN(CC)S(=O)(=O)c1cccc(S(=O)(=O)c2cccc(S(=O)(=O)N(CC)CC)c2)c1 | -4.75 (active)
CC1CN(C(=O)CCn2c(=O)oc3ccccc32)CC(C)O1 (stereo unspecified) | 8.04
c1csc(-c2ccnc3ncnn23)c1 | -4.89 (active)
Nc1c(Cl)ncnc1N1CCCC1 | -3.27 (active)
Nc1c(C(=O)NCCc2ccccc2)sc2nc(N3CCOCC3)c3c(c12)CCCC3 | -3.11 (active)

SMILES | z-score
Cc1cc(C2C(C#N)=C(N)Oc3n[nH]c(C)c32)c(C)s1 (stereo unspecified) | 3.37
COc1ccc(OCC(=O)Nc2ccc(S(=O)(=O)Nc3cc(C)nc(C)n3)cc2)cc1 | 3.12
Cc1cc(C)n(-c2ccc(C(=O)OCC(=O)N(CC(C)C)C3CCS(=O)(=O)C3)cc2)n1 (stereo unspecified) | 3.33
O=S(=O)(c1ccc(Br)cc1)N1CCN(c2cc(-c3ccccc3)nc3ncnn23)CC1 | -6.61 (active)
COc1ccc(-n2c(Cc3cccn3C)nnc2SCC(=O)Nc2cccc(C)c2C)cc1 | 3.05
CC(OC(=O)c1ccc(S(=O)(=O)NCc2ccco2)cc1)C(=O)Nc1ncc(Cl)cc1Cl (stereo unspecified) | -5.26 (active)
Cc1ccc(-c2noc(CSc3nnnn3-c3ccccc3)n2)cc1 | 2.35
OC(CNCC1CCCO1)COc1ccc(OCC(O)CNCC2CCCO2)cc1 (stereo unspecified) | 1.04
COC(=O)C1=C(N)n2c(s/c(=C\c3cccnc3)c2=O)=C(C(=O)OC)C1c1cccnc1 (stereo unspecified) | 3.21
COc1cccc2sc(NNC(=O)C3=COCCO3)nc12 | 5.68
O=[N+]([O-])c1cc(S(=O)(=O)/N=C(/c2ccccc2)N2CCOCC2)ccc1Cl | 1.77
NS(=O)(=O)c1cccc2cccnc12 | 5.52
c1cncc(-c2nc(NCc3ccco3)c3ccccc3n2)c1 | -3.11 (active)
COc1ccc(C(=O)/C=C/c2ccc(N(C)C)cc2)c(OC)c1 | 15.9
COc1ccc(CNC(=O)/C=C/c2ccco2)cc1OC | 1.08
CCOC(=O)c1ccc(CSc2nnc(-c3ccncc3)n2N)cc1 | 3.8
COc1ccc2nc(N/C(N)=N/C(=S)Nc3ccccc3)nc(C)c2c1 | 2.22
O=C(O)c1ccccc1-c1ccccc1C(=O)NNc1ccccc1 | -3.66 (active)
C=CCNC(=O)C1CCN(S(=O)(=O)c2ccc(Br)cc2)CC1 | 3.14
Cc1cnc(NC(=O)CN2CCN(c3ccccn3)CC2)s1 | 3.14
Cc1cccc(-c2nnc3sc(-c4ccccc4C)nn23)c1 | -3.32 (active)
C=CCn1c(C)cc(C(=O)CSc2nnc(-c3cccc(S(=O)(=O)N(CC)CC)c3)o2)c1C | -3.66 (active)
Cc1cc(-c2ccccc2)cc(-c2ccccc2)[n+]1C | -5.05 (active)
CCOc1ccc(OCCCCn2ccnc2)cc1 | 3.52

— PubChem BioAssay AID1628 (Sanford-Burnham Center for Chemical Genomics, 2009)
